From PubChem BioAssay
“And” between values parts separate entries of the source, which are not always exact repeats. Equal values may be shown once. Records with an inconclusive call do not appear. The source made the active and inactive calls. Unless noted, no stated cut-off is given here; in the data, active means inhibition above about 80%; inactive means the rest.

Tests used:
[1] = growth inhibition of DIPG glioma cells, dose response, cell-based, SU-DIPG-XVII, MIPE5.0, CellTiter-Glo, qHTS (AID 1347060; cut-off not given, nearly all actives have AC50 up to about 26 µM;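 on AC50: cells exposed to compound for 48 hours before viability readout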); settings: SU-DIPG-XVII viability, CellTiter-Glo ATP luminescence
[2] = growth inhibition of DIPG glioma cells, dose response, cell-based, SU-DIPG-XIII, MIPE4.0, CellTiter-Glo, qHTS (AID 1347061; cut-off not given, nearly all actives have AC50 up to about 37 µM;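 further: cells exposed to compound for 48 hours before readout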); settings: SU-DIPG-XIII viability, CellTiter-Glo ATP luminescence
[3] = growth inhibition of DIPG glioma cells, dose response, cell-based, JHH-DIPG-1, MIPE4.0, CellTiter-Glo, qHTS (AID 1347062; cut-off not given, nearly all actives have AC50 up to about 27 µM;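 on AC50: cells exposed to compound for two days before readout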); settings: JHH-DIPG-1 viability, CellTiter-Glo ATP luminescence
[4] = growth inhibition of DIPG glioma cells, dose response, cell-based, SU-DIPG-IV, MIPE4.0, CellTiter-Glo, qHTS (AID 1347063; cut-off not given, nearly all actives have AC50 up to about 30 µM;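 further: compound exposure lasted 48 hours before the viability readout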); settings: SU-DIPG-IV viability, CellTiter-Glo ATP luminescence
[5] = growth inhibition of DIPG glioma cells, dose response, cell-based, SU-DIPG-XIII, MIPE5.0, CellTiter-Glo, qHTS (AID 1347064; cut-off not given, nearly all actives have AC50 up to about 23 µM;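 on AC50: cells exposed to compound for 48 hours before the viability read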); settings: SU-DIPG-XIII viability, CellTiter-Glo ATP luminescence
[6] = SU-DIPG-VI glioma cell viability, MIPE4.0 library, CellTiter-Glo luminescence, qHTS (AID 1347066; cut-off not given, nearly all actives have AC50 up to about 30 µM;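 further: cells exposed to compound for 48 hours before readout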); settings: CellTiter-Glo ATP luminescence
[7] = JHH-DIPG-1 glioma cell viability, MIPE5.0 library, CellTiter-Glo luminescence, qHTS (AID 1347067; cut-off not given, nearly all actives have AC50 up to about 26 µM;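 further: cells exposed to compound for 48 hours before readout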); settings: JHH-DIPG-1 glioma viability, CellTiter-Glo ATP luminescence
[8] = viability loss in pontine glioma line – cell-based, SU-DIPG-XXV, MIPE5.0, CellTiter-Glo, qHTS, dose response (AID 1347065; cut-off not given, nearly all actives have AC50 up to about 26 µM;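 further: cells exposed to compound for 48 hours before ATP readout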); settings: CellTiter-Glo ATP luminescence
[9] = sensitizers of A549 cells to miR-34 induction, primary screen, imaging, A549 dox-inducible miR-34, nuclei and caspase counts (AID 1347080;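 active means compounds whose cell count with miR-34 switched on is under 0.7 times the count with it off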); settings: A549 miR-34 inducible, Hoechst nuclei count, 48 h
[10] = survival rescue of mitochondrial mutant cells in low glucose, primary screen, MELAS cybrids, Rieske KO mouse fibroblasts, CellTiter-Glo (AID 1508586;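 active means mean z-score across replicates of 1.96 or higher in either the MELAS or the Rieske mutant cell line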;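 further: z relative to plate mean and SD of compound and empty wells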)
[11] = LFS_MB_P medulloblastoma growth inhibition, cell-based, chromothripsis tumors, cisplatin or BGB combos (AID 1671449); settings: LFS_MB_P medulloblastoma cells;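 further: cells exposed for 96 hours; 0% = vehicle DMSO and 100% = killing by high DMSO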
[12] = HDN33 neuroblastoma growth inhibition, cell-based, chromothripsis tumors, cisplatin or BGB combos (AID 1671450); settings: HDN33 neuroblastoma cells, stronger effect = higher value;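 further: cells exposed to compound for four days; 0% = vehicle DMSO and 100% = cell killing by high DMSO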
[13] = ICB984 medulloblastoma cell growth inhibition, synergistic combos for chromothripsis tumors, cisplatin or BGB combos (AID 1671451; call rule not given here;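 further: cells exposed for 96 hours before readout; 0% = vehicle DMSO and 100% = killing by high DMSO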); settings: ICB984 medulloblastoma cells, drug combinations, stronger effect = higher value
[14] = HTB85 osteosarcoma cell growth inhibition, synergistic combos for chromothripsis tumors, BGB or cisplatin IC20 combos (AID 1671453); settings: HTB85 osteosarcoma cells, drug combinations, stronger effect = higher value;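 further: cells exposed for 96 hours before readout; 0% = vehicle DMSO and 100% = high DMSO killing control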
[15] = MDA-MB-436 breast carcinoma cell growth inhibition, synergistic combos for chromothripsis tumors, BGB or cisplatin combos (AID 1671458; call rule not given here;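 further: cells exposed for 96 hours; 0% = vehicle DMSO and 100% = killing by high DMSO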); settings: MDA-MB-436 breast carcinoma growth inhibition, drug combinations, stronger effect = higher value
[16] = growth inhibition of BT084 medulloblastoma cells, cell-based, ICGC_MB145, cisplatin and BGB IC40 combos (AID 1671461); settings: drug combinations, stronger effect = higher value;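 further: cells exposed to drugs for 96 hours; 0% = vehicle DMSO and 100% = high DMSO full killing control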
[17] = growth inhibition of RCMB18 medulloblastoma cells, cell-based, cisplatin and BGB IC40 combos (AID 1671462); settings: stronger effect = higher value;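 further: cells exposed to compound for four days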

With `Cc1cncc2cccc(S(=O)(=O)N3CCCN(C(=O)CN)C[C@@H]3C)c12` as the molecule, how does the outcome [1] read?
The outcome was “inactive”.

And the outcome [2]?
Its outcome is “inactive”.

And the outcome [3]?
The outcome was “inactive”.

What about the AC50 [4] of the same molecule?
Its AC50 is 0.372 µM (active).

What about the outcome [5] of the same molecule?
Its outcome is “inactive”.

And the outcome [6]?
The outcome was “inactive”.

What about the outcome [7] of the same molecule?
The outcome was “inactive”.

Which results are given for `O=C(CCCCCCNC(=O)c1cnc(N(c2ccccc2)c2ccccc2)nc1)NO`?
AC50 [1]: 7.42 µM (active); AC50 [2]: 23.5 µM (active); AC50 [3]: 7.43 µM (active); AC50 [4]: 5.9 µM (active); AC50 [5]: 4.17 µM (active); AC50 [8]: 7.42 µM (active); AC50 [7]: 8.33 µM (active); fold change ([9]; stronger effect = lower value, cell number ratio, induced over uninduced): 0.909 (inactive); fold change ([9]; measured here: relative caspase fold change +Dox/-Dox): 0.469; cell count ([9]; measured here: total cells with miR-34 induction, stronger effect = lower value): 4500; cell count ([9]; measured here: total cells without miR-34 induction): 4950; z-score ([10]; MELAS cybrid survival, CellTiter-Glo 48 h, stronger effect = higher value): -0.658 (inactive); z-score ([10]; Rieske KO mouse fibroblast survival, CellTiter-Glo 72 h): 0.218; inhibition ([11]; at 0.5 µM, stronger effect = higher value): -14.5% (inactive) and -5.58% (inactive); inhibition ([11]; measured here: combination with BGB IC20, at 0.005 µM): -18.6% and -24.1%; inhibition ([11]; measured here: combination with BGB IC40, at 0.005 µM): -32.2% and -65.4%; inhibition ([11]; measured here: combination with BGB IC40, at 0.05 µM): -41.9% and -39.4%; inhibition ([11]; measured here: combination with cisplatin, at 0.5 µM, stronger effect = higher value): -7.65% and 15.8%; inhibition ([11]; measured here: combination with cisplatin, at 5 µM, stronger effect = higher value): 98.3% and 80%; inhibition ([12]; BGB combo, at 5 µM): 42.2% and -4.91%; inhibition ([12]; at 0.5 µM): -11.3% (inactive) and -31.5% (inactive); inhibition ([12]; cisplatin combo, at 5 µM): 48.9% and 1.35%; inhibition ([12]; measured here: with BGB IC20 combination, at 0.5 µM): -15.6% and -44.2%; inhibition ([12]; measured here: with cisplatin IC20 combination, at 0.5 µM): -0.181% and -16.9%; inhibition ([12]; single agent, at 5 µM): 58.6% and 19.5%; inhibition ([13]; BGB IC20 combo, at 0.005 µM): -1.95% and -4.3%; inhibition ([13]; BGB IC40 combo, at 0.005 µM): -29.2% and -32%; inhibition ([13]; BGB IC40 combo, at 0.05 µM): 25.2% and 28%; inhibition ([13]; at 0.5 µM): -12.7% (inactive) and -20.3% (inactive); inhibition ([13]; cisplatin combo, at 0.05 µM): 22.5% and 24.5%; inhibition ([13]; cisplatin combo, at 0.5 µM): -4.11% and -25.4%; inhibition ([13]; cisplatin combo, at 5 µM): -33% and -20%; inhibition ([13]; measured here: 5 uM single agent, at 5 µM): -20.1% and -35.8%; inhibition ([14]; at 0.5 µM): -4.93% (inactive) and -17.7% (inactive); inhibition ([14]; measured here: with BGB IC20, at 0.5 µM): -15.5% and -21.9%; inhibition ([14]; measured here: with BGB IC20, at 5 µM): 46.8% and 4.12%; inhibition ([14]; measured here: with cisplatin IC20, at 0.5 µM): 14.2% and -10.7%; inhibition ([14]; measured here: with cisplatin IC20, at 5 µM): 38.8% and 48.3%; inhibition ([14]; single agent, at 5 µM): 42.9% and 23.4%; inhibition ([15]; at 0.5 µM): -21.3% (inactive) and -18.7% (inactive); inhibition ([15]; measured here: BGB combination, at 0.5 µM): -26.1% and -14.4%; inhibition ([15]; measured here: BGB combination, at 5 µM): 12.3% and 1.72%; inhibition ([15]; measured here: cisplatin combination, at 0.5 µM): -29.8% and -32%; inhibition ([15]; measured here: cisplatin combination, at 5 µM): 9.34% and 4.42%; inhibition ([16]; at 0.5 µM): 0.96% (inactive) and 10.8% (inactive); inhibition ([16]; cisplatin combination, at 0.5 µM): -4.86% and 4.91%; inhibition ([16]; cisplatin combination, at 5 µM): 90.9% and 41.3%; inhibition ([16]; measured here: BGB IC40 combination 0.05 uM, at 0.05 µM): -52.6% and -17.2%; inhibition ([16]; single agent, at 5 µM): 58% and 51.4%; inhibition ([17]; at 0.5 µM): -4.02% (inactive) and 5.89% (inactive); inhibition ([17]; cisplatin combo, at 5 µM): 58% and 24.2%; inhibition ([17]; measured here: BGB IC40 combination, at 0.05 µM): -5.21% and -9.76%; inhibition ([17]; measured here: combination with cisplatin, at 0.5 µM): 7.09% and 6.01%; inhibition ([17]; single agent, at 5 µM): 36.2% and 26.2%
